Records with an inconclusive call do not appear. Activity calls are given as the source filed them. Unless noted, calls follow the shape of the dose curve; as a rule, active = well fitted curve in either direction with a large enough effect (not every such curve was filed as active); inconclusive = small, poorly fitted or top-dose-only effect, or another doubt; inactive = flat fitted curve, though single readings scatter.
Columns and labels:
[1] = target: Lysosomal acid glucosylceramidase (Homo sapiens) (UniProt P04062); assay: Glucocerebrosidase-p2 (AID 348; in the data active = potency below about 10 µM; also: potency is read from the fitted curve at half-maximal effect); conditions: purified GBA, blue fluorogenic substrate, 40 min
Summary of the method: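 Normal human glucocerebrosidase (0.2 nM) with blue fluorogenic substrate (80 uM final) in citrate/phosphate pH 5.9 with 10mM sodium taurocholate, 0.01% tween-20; 40 min RT, NaOH/glycine stop; fluorescence Ex 365/Em 440; AC50 from a titration from 0.6 nM upwards.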

[2] = AP1 Signaling Pathway (AID 357); conditions: ME-180 AP-1-bla reporter, EGF-induced, beta-lactamase ratio, 5 h; at 7.69 µM (top of the series) unless noted;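 also: ME-180 reporter cells stimulated with EGF at its EC50 level; % is scaled to controls: 0 for no effect and ±100 for the full control effect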
Summary of the method: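 Titration-series screen for positive or negative modulators of EC50 EGF-induced signaling in ME-180 cells carrying an AP-1-driven beta-lactamase reporter. After 5 hours at 37 degrees Celsius, CCF4 460nm/530nm emission ratio gave %Activity; AC50 values derived.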

[3] = NFAT Signaling Pathway (AID 444); conditions: Jurkat NFAT-bla M1, carbachol, beta-lactamase ratio, 5 h; at 7.69 µM (top of the series) unless noted;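 also: carbachol stimulus at about its EC50 of 1 µM final; % is scaled to controls: 0 for no effect and ±100 for the full control effect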
Summary of the method: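 Read-out: CCF4 FRET ratio (460 nm/530 nm) after 1 h RT dye loading, used for %activity and AC50 from titration series. Cells: Jurkat NFAT-β-lactamase/M1 line, treated with compound plus 1 uM carbachol for 5 h, 37 °C.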

[4] = Stat Signaling Pathway (AID 446); conditions: ME-180 (cervical carcinoma) SIE beta-lactamase reporter, IL-6 stimulated, 5 h; at 7.69 µM (top of the series) unless noted;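 also: ME-180 cervical cancer cells given 40 pM IL-6 alongside compound; SIE-controlled beta-lactamase reporter measured as 460/530 nm FRET emission ratio; % is scaled to controls: 0 for no effect and ±100 for the full control effect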
Summary of the method: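 Compound effects on IL-6-induced STAT reporter activity were measured in ME-180 cells. After overnight culture, cells were co-treated with 40 pM IL-6 for 5 hrs before beta-lactamase substrate loading at room temperature.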

[5] = target: Glucocorticoid receptor (Homo sapiens) (UniProt P04150); assay: GR-GFP Redistribution (AID 450;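 active = compounds whose dose series gives a full or clear partial fitted curve of increased nuclear translocation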; also: potency is read from the fitted curve at half-maximal effect); conditions: U2OS GR-GFP nuclear translocation, laser cytometry, 2 h
[6] = target: Glucocorticoid receptor (Homo sapiens) (UniProt P04150); assay: GR-EFC Redistribution (AID 451; calls by dose curve; also: potency is read from the fitted curve at half-maximal effect); conditions: CHO-K1 GR-EFC translocation, beta-gal luminescence, 2 h
Summary of the method: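 Translocation of GR-ED fusion to nuclear EA restores b-gal, read by luminescence after 1 h room-temperature detection. Engineered CHO-K1 biosensor cells, 1,000/well, exposed 2 h at 37 C to titrations up to 46 uM final.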

[7] = target: Mitogen-activated protein kinase 10 (Mus musculus) (UniProt Q61831); assay: JNK3 AlphaScreen Assay (AID 530); conditions: JNK3 lysate, c-Jun phosphorylation; series mostly up to 11.4 µM;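 also: kinase came from lysate of stimulated human HepG2 cells; signal reports phosphorylation of biotinylated GST-cJun 1-79 at Ser73 with 10 µM ATP; % is scaled to controls: 0 for no effect and ±100 for the full control effect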
Summary of the method: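 Kinase buffer: 20 mM Tris-HCl pH 7.6, 10 mM MgCl2, 1 mM DTT, 0.1 mM Na3VO4, 0.01% Tween-20; ATP 10 uM. Substrate biotin-GST-cJun(1-79), enzyme from activated HepG2 lysates. Detection by Ser73 phospho-antibody AlphaScreen.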

[8] = target: 3',5'-cyclic-AMP phosphodiesterase 4B (Homo sapiens) (UniProt Q07343); assay: qHTS Assay for Inhibitors of PDE-IV (AID 607; active = well fitted activation curve with a large enough effect in the main read-out, with a control signal flat, not every such curve was filed as active; also: % of control where 0% means no effect); conditions: HEK293 ACTOne CNG channel cells, membrane potential fluorescence; series mostly up to 22.9 µM
Summary of the method: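 ACTOne HEK293 cells carry a modified cAMP-gated CNG channel and express endogenous PDE4; plated 1000 cells/well, compounds up to 22.9 uM final. Membrane-potential dye fluorescence (ex 535/em 590) was read; parental cells received 10 uM forskolin + 100 uM RO 20-1724.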

Sequence of Glucocorticoid receptor (Homo sapiens) (P04150 whole entry, looked up, the tested form may be a part): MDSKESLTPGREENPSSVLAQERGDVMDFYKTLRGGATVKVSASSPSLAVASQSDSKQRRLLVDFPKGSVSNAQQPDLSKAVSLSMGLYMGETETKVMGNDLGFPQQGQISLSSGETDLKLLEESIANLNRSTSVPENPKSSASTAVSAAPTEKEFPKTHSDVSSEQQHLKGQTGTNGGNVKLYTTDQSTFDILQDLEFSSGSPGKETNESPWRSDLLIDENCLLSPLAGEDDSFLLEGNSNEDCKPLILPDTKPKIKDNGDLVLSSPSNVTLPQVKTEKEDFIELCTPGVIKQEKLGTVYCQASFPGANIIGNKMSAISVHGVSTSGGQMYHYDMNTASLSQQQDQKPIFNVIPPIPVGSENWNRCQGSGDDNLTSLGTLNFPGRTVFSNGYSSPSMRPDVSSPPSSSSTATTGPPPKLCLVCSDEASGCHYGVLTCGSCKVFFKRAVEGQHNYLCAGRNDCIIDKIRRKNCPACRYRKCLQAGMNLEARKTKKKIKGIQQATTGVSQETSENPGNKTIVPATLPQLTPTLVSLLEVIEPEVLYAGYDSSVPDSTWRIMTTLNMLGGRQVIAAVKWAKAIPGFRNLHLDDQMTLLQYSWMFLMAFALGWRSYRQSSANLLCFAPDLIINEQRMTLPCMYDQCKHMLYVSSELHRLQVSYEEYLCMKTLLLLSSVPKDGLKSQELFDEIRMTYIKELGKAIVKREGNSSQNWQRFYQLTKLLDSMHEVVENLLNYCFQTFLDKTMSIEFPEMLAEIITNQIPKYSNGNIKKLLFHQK
Sequence of Lysosomal acid glucosylceramidase (Homo sapiens) (P04062 whole entry, looked up): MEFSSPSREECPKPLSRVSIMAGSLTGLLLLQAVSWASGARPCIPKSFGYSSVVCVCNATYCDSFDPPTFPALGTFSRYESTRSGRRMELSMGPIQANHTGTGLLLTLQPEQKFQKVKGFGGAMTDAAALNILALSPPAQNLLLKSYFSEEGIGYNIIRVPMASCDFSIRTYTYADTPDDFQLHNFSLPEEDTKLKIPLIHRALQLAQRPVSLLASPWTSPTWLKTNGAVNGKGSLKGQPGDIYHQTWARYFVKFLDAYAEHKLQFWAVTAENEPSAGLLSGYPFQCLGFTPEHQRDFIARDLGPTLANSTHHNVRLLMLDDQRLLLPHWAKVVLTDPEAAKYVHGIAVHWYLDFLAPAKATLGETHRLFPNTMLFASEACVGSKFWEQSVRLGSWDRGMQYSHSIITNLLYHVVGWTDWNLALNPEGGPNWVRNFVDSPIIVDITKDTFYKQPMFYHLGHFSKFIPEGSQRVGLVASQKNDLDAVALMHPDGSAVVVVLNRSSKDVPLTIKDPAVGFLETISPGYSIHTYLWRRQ
Sequence of 3',5'-cyclic-AMP phosphodiesterase 4B (Homo sapiens) (Q07343 whole entry, looked up): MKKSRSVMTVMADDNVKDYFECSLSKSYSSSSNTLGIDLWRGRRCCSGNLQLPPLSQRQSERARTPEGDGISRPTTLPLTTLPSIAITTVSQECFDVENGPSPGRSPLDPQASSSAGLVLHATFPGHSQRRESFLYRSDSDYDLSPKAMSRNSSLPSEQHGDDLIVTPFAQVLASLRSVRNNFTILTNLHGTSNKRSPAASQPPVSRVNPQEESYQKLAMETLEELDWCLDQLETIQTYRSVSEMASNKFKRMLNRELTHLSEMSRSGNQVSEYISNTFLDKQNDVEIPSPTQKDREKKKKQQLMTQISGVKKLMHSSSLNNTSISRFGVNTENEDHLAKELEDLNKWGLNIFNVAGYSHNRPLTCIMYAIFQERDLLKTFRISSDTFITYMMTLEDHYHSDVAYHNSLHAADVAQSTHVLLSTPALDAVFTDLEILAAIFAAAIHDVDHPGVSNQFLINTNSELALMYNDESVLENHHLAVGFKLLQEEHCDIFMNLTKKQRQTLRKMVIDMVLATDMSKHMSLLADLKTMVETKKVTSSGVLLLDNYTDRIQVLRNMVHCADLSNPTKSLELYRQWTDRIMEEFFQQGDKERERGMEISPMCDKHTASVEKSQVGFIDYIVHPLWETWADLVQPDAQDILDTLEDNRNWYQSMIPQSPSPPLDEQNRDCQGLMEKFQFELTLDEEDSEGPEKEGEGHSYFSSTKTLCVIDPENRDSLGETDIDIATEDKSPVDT

N=C(N)c1ccc(/C=C\c2ccc(C(=N)N)cc2)cc1
inactive: Potency [1] > 11.4 µM | activity change, negative = inhibition [2] 0.27% | activity change, negative = inhibition [3] -7.18% | activity, negative = inhibition [4] 7.39% | Potency [5] > 46 µM | Potency [6] > 9.22 µM | Potency [7] | Potency [8]

COc1ncc2nc(C)c(=O)n(C)c2n1
inactive: Potency [1] > 11.4 µM | activity change, negative = inhibition [2] -15% | activity change, negative = inhibition [3] -2.54% | activity, negative = inhibition [4] -2.89% | Potency [5] > 9.22 µM | Potency [6] > 46 µM | Potency [7] | Potency [8]

CN(C)C[C@@H](O)c1ccc(Cl)c2ccccc12
inactive: Potency [1] > 11.4 µM | activity change, negative = inhibition [2] 13.3% | activity change, negative = inhibition [3] -4.99% | activity, negative = inhibition [4] 18.4% | Potency [5] > 46 µM | Potency [6] > 9.22 µM | Potency [7] | Potency [8]

O=C(O)c1ccc(C(=O)Nc2cccc3ccccc23)c(C(=O)O)c1
inactive: Potency [1] > 11.4 µM | activity change, negative = inhibition [2] 4.87% | activity change, negative = inhibition [3] 5.96% | activity, negative = inhibition [4] 0.708% | Potency [5] > 46 µM | Potency [6] > 9.22 µM | Potency [7] | Potency [8]

Cn1cnc([N+](=O)[O-])c1Sc1nc(N)nc2c1ncn2[C@H]1C[C@H](O)[C@@H](CO)O1
inactive: Potency [1] > 11.4 µM | activity change, negative = inhibition [2] -4.23% | activity change, negative = inhibition [3] -2.48% | activity, negative = inhibition [4] 0.176% | Potency [5] > 46 µM | Potency [6] > 9.22 µM | Potency [7] | Potency [8]

O=C(O)[C@@H]1[C@@H](C(=O)Nc2ccccc2)[C@@H]2C=C[C@@H]1O2
inactive: Potency [1] > 11.4 µM | activity change, negative = inhibition [2] 3.5% | activity change, negative = inhibition [3] 8.21% | activity, negative = inhibition [4] -5.22% | Potency [5] > 46 µM | Potency [6] > 9.22 µM | Potency [7] | Potency [8]

O=C(O)C(Cl)(c1ccccc1)c1ccccc1
inactive: Potency [1] > 11.4 µM | activity change, negative = inhibition [2] 1.69% | activity change, negative = inhibition [3] 6.6% | activity, negative = inhibition [4] -5.62% | Potency [5] > 46 µM | Potency [6] > 9.22 µM | Potency [7] | Potency [8]

C[N+]1(C)CCO[C@](O)(c2ccccc2)C1
inactive: Potency [1] > 11.4 µM | activity change, negative = inhibition [2] 7.17% | activity change, negative = inhibition [3] -3.28% | activity, negative = inhibition [4] 6.89% | Potency [5] > 46 µM | Potency [6] > 9.22 µM | Potency [7] | Potency [8]

CC1(C)CC(Nc2ccc(Nc3ccccc3)cc2)CC(C)(C)N1
inactive: Potency [1] > 11.4 µM | activity change, negative = inhibition [2] -24.4% | activity change, negative = inhibition [3] 6.65% | activity, negative = inhibition [4] -6.18% | Potency [5] > 46 µM | Potency [6] > 9.22 µM | Potency [7] | Potency [8]

NC(=O)N[C@H](CC(=O)O)C(=O)O
inactive: Potency [1] > 11.4 µM | activity change, negative = inhibition [2] -2.2% | activity change, negative = inhibition [3] 0.469% | activity, negative = inhibition [4] -0.625% | Potency [5] > 46 µM | Potency [6] > 9.22 µM | Potency [7] | Potency [8]

C[N+](C)([O-])Cc1cc(-c2ccccc2)ccc1O
inactive: Potency [1] > 11.4 µM | activity change, negative = inhibition [2] -2.32% | activity change, negative = inhibition [3] 1.32% | activity, negative = inhibition [4] -3.36% | Potency [5] > 46 µM | Potency [6] > 9.22 µM | Potency [7] | Potency [8]

Cn1c(N)nc2c(nc(OCc3ccccc3)n2[C@@H]2O[C@H](CO)[C@@H](O)[C@@H]2O)c1=O
inactive: Potency [1] > 11.4 µM | activity change, negative = inhibition [2] 2.38% | activity change, negative = inhibition [3] 6.31% | activity, negative = inhibition [4] -1.71% | Potency [5] > 46 µM | Potency [6] > 9.22 µM | Potency [7] | Potency [8]

CCCNc1ncnc2[nH]ncc12
inactive: Potency [1] > 11.4 µM | activity change, negative = inhibition [2] -4.57% | activity change, negative = inhibition [3] 5.61% | activity, negative = inhibition [4] -1.7% | Potency [5] > 46 µM | Potency [6] > 9.22 µM | Potency [7] | Potency [8]

Cc1cc2ncn(CC(=O)O)c2cc1C
inactive: Potency [1] > 11.4 µM | activity change, negative = inhibition [2] -4.54% | activity change, negative = inhibition [3] 1.45% | activity, negative = inhibition [4] 8.76% | Potency [5] > 46 µM | Potency [6] > 9.22 µM | Potency [7] | Potency [8]

CNC[C@@H](SC)c1ccc(O)c(O)c1
inactive: Potency [1] > 11.4 µM | activity change, negative = inhibition [2] 1.24% | activity change, negative = inhibition [3] 7.41% | activity, negative = inhibition [4] 21% | Potency [5] > 46 µM | Potency [6] > 9.22 µM | Potency [7] | Potency [8]

CC(=O)Nc1ccc(-c2cc(C(=O)O)c3cc4ccccc4cc3n2)cc1
inactive: Potency [1] > 11.4 µM | activity change, negative = inhibition [2] 7.67% | activity change, negative = inhibition [3] 5.02% | activity, negative = inhibition [4] -2.25% | Potency [5] > 46 µM | Potency [6] > 9.22 µM | Potency [7] | Potency [8]

Nc1ccc(Cc2ccc(N)c(C(=O)O)c2)cc1C(=O)O
inactive: Potency [1] > 11.4 µM | activity change, negative = inhibition [2] 12.6% | activity change, negative = inhibition [3] 16.6% | activity, negative = inhibition [4] 1.75% | Potency [5] > 46 µM | Potency [6] > 9.22 µM | Potency [7] | Potency [8]
